The values below come from PubChem BioAssay (EPA / NIEHS).

Results filed as inconclusive are left out. Calls of active or inactive are those of the source. Rule for the calls, unless noted: active = hit-call score of the fitted dose curve at least 0.9, where 1 is the maximum; inactive = score below 0.9.

Test [1] deals with Myc proto-oncogene protein (Homo sapiens) (UniProt P01106). In words: ATG_Myc_CIS: Attagene CIS-FACTORIAL HepG2 Assay for human Myelocytomatosis (Myc) Proto-Oncogene Transcription Factor (AID 2282990). As to conditions: HepG2, Attagene cis-reporter transcription factor activity; actives raise or lower the signal. Summed up:
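Cells of the HepG2 human liver line bear multiple cis-driven reporter transcription units. Reporter mRNA after 24 h exposure is reverse-transcribed, amplified, labelled and resolved by capillary electrophoresis, with gain- or loss-of-signal fitting relative to DMSO.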

A short description of test [2]: ATG_NRF2_ARE_CIS: Attagene CIS-FACTORIAL HepG2 Assay for human Nuclear Factor Erythroid 2 Related Factor 2 (NFR2) response to Antioxidant Response Elements (ARE) (AID 2282992).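 For AC50: reporter mRNA level measured by RT-PCR and capillary electrophoresis fluorescence.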 To be noted: HepG2 Attagene ARE/NRF2 reporter, transcription factor activity; actives raise or lower the signal. The gist of the method: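 Endogenous transcription factor activity in human liver HepG2 cells is tracked via a cis-element-driven reporter within a multiplexed set. mRNA induction is read by RT-PCR and capillary electrophoresis after 24 h, with DMSO as baseline.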

The nature of test [3]: ATG_Oct_MLP_CIS: Attagene CIS-FACTORIAL HepG2 Assay for human Octamer-Binding Transcription Factor (Oct) (AID 2282993). To be noted: HepG2 Attagene cis-factorial Oct reporter, mRNA; actives raise or lower the signal. The gist of the method:
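HepG2 cells transiently transfected with cis-element-driven reporter transcription units (endogenous TF activity); 24 h compound exposure. Reporter mRNA quantified by RT-PCR, 6-FAM labelling, HpaI digestion and capillary electrophoresis; bidirectional fit versus DMSO baseline.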

Test [4] is described as follows: BSK_3C_TissueFactor: BioMAP Diversity Plus: 3C Assay for Tissue Factor Biomarker Activity (AID 2282997). As to conditions: BioMAP 3C HUVEC, tissue factor biomarker readout; actives raise or lower the signal. The gist of the method:
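Tissue Factor measured by ELISA, 24 h after treatment of primary HUVEC in the BioMAP 3C setting.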

Test [5] in a line: BSK_3C_uPAR: BioMAP Diversity Plus: 3C Assay for Urokinase-type plasminogen activator receptor (uPAR) Biomarker Activity (AID 2282998). To be noted: BioMAP 3C HUVEC, uPAR biomarker ELISA; actives raise or lower the signal. Summed up:
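Primary human umbilical vein endothelial cells, 3C system; surface uPAR measured by ELISA 24 h after dosing. Cytotoxicity via SRB total protein in parallel cultures; bidirectional fit against DMSO.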

Test [6] is described as follows: BSK_3C_VCAM1: BioMAP Diversity Plus: 3C Assay for Vascular cell adhesion molecule 1 (VCAM1) Biomarker Activity (AID 2282999). As to conditions: BioMAP 3C HUVEC, VCAM1 ELISA, cytokine-stimulated; actives raise or lower the signal. The gist of the method: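 Activity fitted in both directions relative to DMSO, with ELISA measurement of the surface marker on primary HUVEC (3C) at 24 h post-treatment; parallel SRB staining (0.1% SRB, TCA-fixed, 560 nm) flagged overt cytotoxicity.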
(In general: ELISA stands for enzyme-linked immunosorbent assay.)

Test [7] is described as follows: BSK_4H_Eotaxin3: BioMAP Diversity Plus: 4H Assay for Eotaxin 3 Biomarker Activity (AID 2283000).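 For outcome: CCL26 protein level quantified by ELISA in parallel with SRB cytotoxicity check.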 As to conditions: primary human endothelial cells (HUVEC); actives raise or lower the signal. The gist of the method: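 Eotaxin-3 (CCL26) levels were measured by ELISA in HUVEC primary cultures 24 h post-dosing. Gain or loss of signal was fitted in both directions, with DMSO serving as baseline and negative control.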

Test [8] concerns the target human Peroxisome Proliferator-activated Receptor delta (PPARd), PPARD (gene 5467) (UniProt Q03181). In words: ATG_PPARd_TRANS: Attagene TRANS-FACTORIAL HepG2 Assay for human Peroxisome Proliferator-activated Receptor delta (PPARd) (AID 2283002; active = hit-call score of the fitted dose curve at least 0.9, where 1 is the maximum). Summed up:
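Cell-based TRANS reporter: HepG2, transient MRTU transfection, 24 h exposure. Readout = reporter mRNA (RT-PCR/CE, 6-FAM). Gain-of-signal fit vs DMSO control.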

Read-out in test [9]: Intercellular Adhesion Molecule 1 (ICAM1), ICAM1 (gene 3383)
Description: BSK_3C_ICAM1: BioMAP Diversity Plus: 3C Assay for Intercellular Adhesion Molecule 1 (ICAM1) Biomarker Activity (AID 2283003). As to conditions: primary human endothelial cells (HUVEC); actives raise or lower the signal. Summed up: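 ELISA readout of ICAM1 in human umbilical vein endothelial cells in the 3C system, taken 24 h post-dose. Gain or loss of signal versus DMSO was fitted in both directions, with SRB total-protein staining run in parallel.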

Test [10] is described as follows: BSK_3C_Proliferation: Cell Proliferation Assessment in the BioMAP Diversity Plus: 3C Assay (AID 2283006).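 For AC50: potency may reflect either rise or fall in cell number versus DMSO.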 To be noted: primary human endothelial cells (HUVEC). The gist of the method:
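Proliferation as total protein: sulforhodamine B (0.1%) stain of TCA-fixed subconfluent human umbilical vein endothelial cells, absorbance 560 nm, 48 h after dosing. Activity fitted in both directions against DMSO baseline.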

Test [11] has as its target Nuclear receptor subfamily 1 group I member 2 (Homo sapiens) (UniProt O75469). In words: ATG_PXR_TRANS: Attagene TRANS-FACTORIAL HepG2 Assay for human Pregnane X Receptor (PXR) (AID 2283008; active = hit-call score of the fitted dose curve at least 0.9, where 1 is the maximum). The gist of the method: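 HepG2 transfected (FuGene 6) with GAL4-UAS reporter units + PXR-Gal4 chimera; dosed 24 h. Total RNA → oligo(dT) RT → PCR → 6-FAM primer extension → HpaI cut → CE. Gain-of-signal vs DMSO.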

For test [12], the target named is human Retinoic Acid Receptor gamma (RARg), RARG (gene 5916) (UniProt P13631). In words: ATG_RARg_TRANS: Attagene TRANS-FACTORIAL HepG2 Assay for human Retinoic Acid Receptor gamma (RARg) (AID 2283009; active = hit-call score of the fitted dose curve at least 0.9, where 1 is the maximum). The gist of the method:
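Transactivation of exogenous RARg-Gal4 fusion measured as reporter transcript induction after 24 h in transfected HepG2 cells. RNA reverse-transcribed, amplified, fluorescently labeled and resolved by capillary electrophoresis; increase relative to DMSO.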

The target of test [13] is human RAR-related Orphan Receptor gamma (RORg), RORC (gene 6097) (UniProt P51449). Description: ATG_RORg_TRANS: Attagene TRANS-FACTORIAL HepG2 Assay for human RAR-related Orphan Receptor gamma (RORg) (AID 2283011; active = hit-call score of the fitted dose curve at least 0.9, where 1 is the maximum). The gist of the method:
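HepG2 cells transiently transfected with GAL4-UAS reporter units and chimeric RORg-Gal4 construct; after 24 h chemical exposure, reporter mRNA measured by RT-PCR with fluorescent capillary electrophoresis, gain of signal fitted against DMSO.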

Test [14] concerns the target Retinoic acid receptor RXR-alpha (Homo sapiens) (UniProt P19793). In words: ATG_RXRa_TRANS: Attagene TRANS-FACTORIAL HepG2 Assay for human Retinoid X Receptor alpha (RXRa) (AID 2283012; active = hit-call score of the fitted dose curve at least 0.9, where 1 is the maximum). Summed up: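 TRANS format reporting activity of exogenous RXRa-Gal4 chimera in transiently transfected HepG2, 24 h exposure. Reporter transcripts quantified by RT-PCR with capillary electrophoresis, with gain of signal scored relative to DMSO.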

The nature of test [15]: ATG_NF_kB_CIS: Attagene CIS-FACTORIAL HepG2 Assay for human Nuclear Factor Kappa B (NF-kB) (AID 2282991). To be noted: HepG2 Attagene cis-factorial NF-kB reporter mRNA; actives raise or lower the signal. The gist of the method:
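Readout is reporter transcript level, gain or loss versus DMSO, measured 24 h post-dose via RT-PCR, fluorescent labelling and capillary electrophoresis. Human HepG2 liver cells carried transiently transfected CIS reporter constructs reflecting endogenous factors.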

For test [16], the target named is Peroxisome proliferator-activated receptor gamma (Homo sapiens) (UniProt P37231). Description: ATG_PPARg_TRANS: Attagene TRANS-FACTORIAL HepG2 Assay for human Peroxisome Proliferator-activated Receptor-gamma (PPARg) (AID 2283007; active = hit-call score of the fitted dose curve at least 0.9, where 1 is the maximum). The gist of the method:
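After 24 h of chemical exposure, transfected HepG2 cells carrying PPARγ-Gal4 chimera reporter constructs are lysed for RNA. Reporter transcripts are measured by RT-PCR and capillary electrophoresis with fluorescent labelling, and gain of signal is fitted versus DMSO.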

Test [17] deals with Cellular tumor antigen p53 (Homo sapiens) (UniProt P04637). In words: ATG_p53_CIS: Attagene CIS-FACTORIAL HepG2 Assay for human p53 Transcription Factor (AID 2282994). To be noted: HepG2 p53 cis-element reporter, Attagene mRNA; actives raise or lower the signal. The gist of the method:
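Steps: transfect HepG2 with multiplexed cis reporter constructs; dose chemicals 24 h; extract RNA, reverse-transcribe, PCR-amplify reporter sequences; FAM-label, HpaI-digest, resolve fragments by CE. Activity fitted both directions relative to DMSO.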

The target of test [18] is human Peroxisome Proliferator-activated Receptor alpha (PPARa), PPARA (gene 5465) (UniProt Q07869). Description: ATG_PPARa_TRANS: Attagene TRANS-FACTORIAL HepG2 Assay for human Peroxisome Proliferator-activated Receptor alpha (PPARa) (AID 2283001; active = hit-call score of the fitted dose curve at least 0.9, where 1 is the maximum). Summed up: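 Reporter transcripts quantified by RT-PCR plus capillary electrophoresis after 24 h treatment, fitted upward relative to DMSO. Cells: human HepG2 transiently carrying multiple GAL4-UAS reporter units driven by NR-Gal4 chimeras.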

Test [19] concerns the target Retinoic acid receptor alpha (Homo sapiens) (UniProt P10276). Description: ATG_RARa_TRANS: Attagene TRANS-FACTORIAL HepG2 Assay for human Retinoic Acid Receptor alpha (RARa) (AID 2283005; active = hit-call score of the fitted dose curve at least 0.9, where 1 is the maximum). Summed up: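 Reporter transcripts, measured by RT-PCR with fluorescent labeling and capillary electrophoresis after 24 h dosing, reflect activity of an exogenous human RARa–GAL4 fusion in transiently transfected HepG2. Fitted for increase relative to DMSO.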

In test [20] the target is human RAR-related Orphan Receptor beta (RORb), RORB (gene 6096) (UniProt Q92753). Description: ATG_RORb_TRANS: Attagene TRANS-FACTORIAL HepG2 Assay for human RAR-related Orphan Receptor beta (RORb) (AID 2283010; active = hit-call score of the fitted dose curve at least 0.9, where 1 is the maximum). Summed up: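 Read-out is reporter mRNA induction, quantified by RT-PCR with fluorescent capillary electrophoresis, 24 h post-dose in transiently transfected HepG2 expressing exogenous NR-Gal4 chimera. Activity fitted upward versus DMSO.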

Sequence of Peroxisome proliferator-activated receptor gamma (Homo sapiens) (P37231 whole entry, looked up, the tested form may be a part): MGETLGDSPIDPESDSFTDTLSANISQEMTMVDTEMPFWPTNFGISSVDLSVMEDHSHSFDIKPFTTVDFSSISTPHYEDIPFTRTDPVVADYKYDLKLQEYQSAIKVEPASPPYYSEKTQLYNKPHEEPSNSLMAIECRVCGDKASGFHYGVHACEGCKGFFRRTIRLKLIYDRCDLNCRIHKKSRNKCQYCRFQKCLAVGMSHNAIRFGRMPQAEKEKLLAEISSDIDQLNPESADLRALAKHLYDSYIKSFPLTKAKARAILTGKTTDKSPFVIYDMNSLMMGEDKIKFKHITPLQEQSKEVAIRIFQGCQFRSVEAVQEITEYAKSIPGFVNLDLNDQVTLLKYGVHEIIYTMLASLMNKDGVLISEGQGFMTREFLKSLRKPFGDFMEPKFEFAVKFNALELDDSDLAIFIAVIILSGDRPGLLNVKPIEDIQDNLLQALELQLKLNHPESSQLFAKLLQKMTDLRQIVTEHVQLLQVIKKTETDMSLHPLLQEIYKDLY
Sequence of Myc proto-oncogene protein (Homo sapiens) (P01106 whole entry, looked up): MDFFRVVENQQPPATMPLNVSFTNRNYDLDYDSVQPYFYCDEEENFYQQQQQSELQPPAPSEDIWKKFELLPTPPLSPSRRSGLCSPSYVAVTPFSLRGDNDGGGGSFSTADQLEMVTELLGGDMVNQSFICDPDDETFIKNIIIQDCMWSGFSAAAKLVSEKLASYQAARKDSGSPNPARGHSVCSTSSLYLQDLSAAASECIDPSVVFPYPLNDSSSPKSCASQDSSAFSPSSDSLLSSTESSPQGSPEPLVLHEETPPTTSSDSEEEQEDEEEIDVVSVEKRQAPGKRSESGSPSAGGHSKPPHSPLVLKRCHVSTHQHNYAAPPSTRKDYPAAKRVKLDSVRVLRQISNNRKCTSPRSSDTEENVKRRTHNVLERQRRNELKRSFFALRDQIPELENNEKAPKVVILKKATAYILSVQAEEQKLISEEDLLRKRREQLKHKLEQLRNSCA
Sequence of Retinoic acid receptor RXR-alpha (Homo sapiens) (P19793 whole entry, looked up, the tested form may be a part): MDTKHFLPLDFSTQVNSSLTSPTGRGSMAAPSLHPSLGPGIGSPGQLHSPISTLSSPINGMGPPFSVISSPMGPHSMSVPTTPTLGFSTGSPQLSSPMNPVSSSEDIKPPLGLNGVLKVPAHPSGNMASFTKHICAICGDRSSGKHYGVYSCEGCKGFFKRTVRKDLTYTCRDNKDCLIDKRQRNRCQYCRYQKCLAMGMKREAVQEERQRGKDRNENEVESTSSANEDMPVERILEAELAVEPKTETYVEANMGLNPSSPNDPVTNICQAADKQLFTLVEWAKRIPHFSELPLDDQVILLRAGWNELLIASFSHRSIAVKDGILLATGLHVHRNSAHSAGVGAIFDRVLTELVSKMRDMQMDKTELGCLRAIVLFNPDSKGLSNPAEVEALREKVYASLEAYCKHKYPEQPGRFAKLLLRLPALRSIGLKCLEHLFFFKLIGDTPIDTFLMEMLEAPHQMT
Sequence of human Retinoic Acid Receptor gamma (RARg), RARG (gene 5916) (P13631 whole entry, looked up, the tested form may be a part): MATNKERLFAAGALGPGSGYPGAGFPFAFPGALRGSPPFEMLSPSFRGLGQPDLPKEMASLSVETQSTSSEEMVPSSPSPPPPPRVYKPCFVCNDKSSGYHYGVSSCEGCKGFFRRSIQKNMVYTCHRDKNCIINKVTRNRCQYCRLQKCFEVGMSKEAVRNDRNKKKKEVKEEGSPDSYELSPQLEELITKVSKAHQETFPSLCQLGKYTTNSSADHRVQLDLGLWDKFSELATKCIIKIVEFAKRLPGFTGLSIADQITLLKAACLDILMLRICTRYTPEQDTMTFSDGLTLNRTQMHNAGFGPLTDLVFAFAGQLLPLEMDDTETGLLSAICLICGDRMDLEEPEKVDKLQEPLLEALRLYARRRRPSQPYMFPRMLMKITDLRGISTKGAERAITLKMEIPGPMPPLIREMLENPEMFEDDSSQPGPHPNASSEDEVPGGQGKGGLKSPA
Sequence of Cellular tumor antigen p53 (Homo sapiens) (P04637 whole entry, looked up, the tested form may be a part): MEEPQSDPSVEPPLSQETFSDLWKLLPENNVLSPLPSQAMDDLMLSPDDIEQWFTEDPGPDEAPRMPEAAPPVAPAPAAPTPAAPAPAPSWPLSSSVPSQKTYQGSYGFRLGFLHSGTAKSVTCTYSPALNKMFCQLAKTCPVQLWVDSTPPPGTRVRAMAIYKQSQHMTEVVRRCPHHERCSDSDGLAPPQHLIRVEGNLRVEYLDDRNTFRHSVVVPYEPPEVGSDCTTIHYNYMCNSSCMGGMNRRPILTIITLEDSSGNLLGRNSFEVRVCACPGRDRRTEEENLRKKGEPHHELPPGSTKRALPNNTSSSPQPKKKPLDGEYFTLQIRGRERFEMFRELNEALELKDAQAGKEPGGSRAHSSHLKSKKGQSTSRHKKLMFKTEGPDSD
Sequence of Nuclear receptor subfamily 1 group I member 2 (Homo sapiens) (O75469 whole entry, looked up, the tested form may be a part): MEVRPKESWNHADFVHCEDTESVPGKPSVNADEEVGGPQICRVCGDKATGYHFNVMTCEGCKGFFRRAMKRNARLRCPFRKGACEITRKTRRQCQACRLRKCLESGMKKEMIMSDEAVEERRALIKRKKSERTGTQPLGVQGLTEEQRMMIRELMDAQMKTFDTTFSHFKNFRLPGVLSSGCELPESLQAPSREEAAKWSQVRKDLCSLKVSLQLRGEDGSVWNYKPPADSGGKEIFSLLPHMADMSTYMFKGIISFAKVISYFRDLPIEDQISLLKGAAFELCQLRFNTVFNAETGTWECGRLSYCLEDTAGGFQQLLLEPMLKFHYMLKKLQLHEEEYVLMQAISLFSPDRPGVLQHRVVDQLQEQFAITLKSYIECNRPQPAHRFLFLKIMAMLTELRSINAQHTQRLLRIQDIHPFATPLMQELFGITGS
Sequence of human Peroxisome Proliferator-activated Receptor alpha (PPARa), PPARA (gene 5465) (Q07869 whole entry, looked up, the tested form may be a part): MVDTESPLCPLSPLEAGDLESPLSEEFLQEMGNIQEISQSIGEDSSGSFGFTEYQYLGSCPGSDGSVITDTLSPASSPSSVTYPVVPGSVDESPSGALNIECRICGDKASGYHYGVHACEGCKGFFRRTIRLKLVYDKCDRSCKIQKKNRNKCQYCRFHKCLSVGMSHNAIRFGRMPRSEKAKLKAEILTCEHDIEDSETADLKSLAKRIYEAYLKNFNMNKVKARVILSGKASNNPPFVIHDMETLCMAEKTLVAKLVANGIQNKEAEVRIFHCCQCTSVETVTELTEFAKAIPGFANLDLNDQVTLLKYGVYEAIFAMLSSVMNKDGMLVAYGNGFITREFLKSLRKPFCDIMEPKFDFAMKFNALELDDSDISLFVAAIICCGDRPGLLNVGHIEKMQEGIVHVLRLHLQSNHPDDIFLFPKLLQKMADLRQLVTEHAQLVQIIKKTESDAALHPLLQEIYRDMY
Sequence of human Peroxisome Proliferator-activated Receptor delta (PPARd), PPARD (gene 5467) (Q03181 whole entry, looked up): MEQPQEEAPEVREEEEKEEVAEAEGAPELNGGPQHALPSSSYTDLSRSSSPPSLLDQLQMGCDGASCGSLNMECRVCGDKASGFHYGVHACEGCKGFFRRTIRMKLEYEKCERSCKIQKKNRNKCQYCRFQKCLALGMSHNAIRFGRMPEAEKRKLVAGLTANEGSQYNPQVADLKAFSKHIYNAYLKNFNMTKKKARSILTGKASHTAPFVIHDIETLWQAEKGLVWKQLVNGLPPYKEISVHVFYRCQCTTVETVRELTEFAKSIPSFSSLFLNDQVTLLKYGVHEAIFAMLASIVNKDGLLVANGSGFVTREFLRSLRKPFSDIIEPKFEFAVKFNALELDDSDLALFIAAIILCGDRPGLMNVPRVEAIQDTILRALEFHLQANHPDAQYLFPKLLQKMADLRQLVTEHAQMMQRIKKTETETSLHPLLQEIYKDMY
Sequence of Retinoic acid receptor alpha (Homo sapiens) (P10276 whole entry, looked up, the tested form may be a part): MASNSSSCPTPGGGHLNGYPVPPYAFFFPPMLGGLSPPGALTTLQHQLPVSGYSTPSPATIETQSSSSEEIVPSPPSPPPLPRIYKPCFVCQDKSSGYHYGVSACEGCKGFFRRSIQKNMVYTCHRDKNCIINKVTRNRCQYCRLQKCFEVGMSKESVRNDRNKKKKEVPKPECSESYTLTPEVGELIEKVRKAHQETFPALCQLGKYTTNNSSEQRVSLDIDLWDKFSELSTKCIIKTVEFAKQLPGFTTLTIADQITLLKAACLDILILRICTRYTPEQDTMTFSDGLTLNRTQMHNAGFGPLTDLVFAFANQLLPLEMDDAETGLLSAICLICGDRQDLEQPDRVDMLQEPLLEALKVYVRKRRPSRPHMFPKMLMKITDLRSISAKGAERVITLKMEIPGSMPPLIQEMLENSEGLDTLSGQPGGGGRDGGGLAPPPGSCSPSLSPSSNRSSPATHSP
Sequence of human RAR-related Orphan Receptor gamma (RORg), RORC (gene 6097) (P51449 whole entry, looked up, the tested form may be a part): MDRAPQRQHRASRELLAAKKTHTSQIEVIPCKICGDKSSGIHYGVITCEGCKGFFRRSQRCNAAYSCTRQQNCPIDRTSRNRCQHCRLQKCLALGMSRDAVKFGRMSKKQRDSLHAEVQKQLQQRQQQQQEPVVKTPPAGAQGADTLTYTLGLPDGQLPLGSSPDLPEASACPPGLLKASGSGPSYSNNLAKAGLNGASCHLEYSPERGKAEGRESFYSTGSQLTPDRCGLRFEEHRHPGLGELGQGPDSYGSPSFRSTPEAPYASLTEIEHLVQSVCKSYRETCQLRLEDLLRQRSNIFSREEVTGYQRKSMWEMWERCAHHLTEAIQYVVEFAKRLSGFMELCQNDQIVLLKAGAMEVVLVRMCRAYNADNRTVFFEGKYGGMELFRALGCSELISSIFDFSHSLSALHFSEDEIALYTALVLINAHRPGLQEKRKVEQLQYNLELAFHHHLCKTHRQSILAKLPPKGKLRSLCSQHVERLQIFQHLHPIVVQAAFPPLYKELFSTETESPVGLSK

What is called AC50 is the midpoint of the concentration-response curve, whichever way the signal moves. Regarding `ClC(Cl)=C(Cl)C(Cl)=C(Cl)Cl`, the AC50 was 119 µM (active) in test [1]; 66 µM (active) in [2]; 149 µM (active) in test [3]; 14.6 µM (active) in [4]; 32.4 µM (active) in [5]; 29.2 µM (active) in test [6]. Further, the AC50 in test [7] is 36.9 µM (active); in [9] it was 34 µM (active); in [10], 14.3 µM (active). Also, the compound was classed as inactive in [8], in test [11], in test [12], in test [13] and in [14].
As for `O=C1CCCN1`, the result in test [1], in test [15], in test [2], in [3], in test [8] and in [16] was inactive. The outcome in [13] and in [14] was inactive.
For `CC(=O)OC(c1ccccc1)C(Cl)(Cl)Cl` (centres undefined), the compound was classed as inactive in test [1], in test [2], in test [3], in test [17], in [4] and in [5]. Moreover, the result in test [6], in test [7], in test [18], in test [8], in test [9] and in test [10] was inactive. The call in [16] and in [14] was inactive. For the same compound, in test [11], the AC50 was 59 µM (active).
As for `ClCC(Cl)CCl`, the compound was called inactive in test [1], in [2], in [3], in test [17], in test [4] and in test [5]. Moreover, the outcome in test [6], in test [7], in [8], in test [9], in [19] and in test [10] was inactive. The compound was called inactive in [12], in [13] and in test [14].
For `O=C(Cc1ccccc1)c1ccccc1`, the outcome in [1], in test [3], in test [17], in test [18], in [8] and in test [19] was inactive. In addition, the result in test [12] and in test [14] was inactive. Further, the values for the AC50 in test [2] and in test [11] were 19.8 µM (active) and 27.8 µM (active), respectively.
Turning to `Cc1ccc(N)cc1Cl`, the compound was classed as inactive in test [1], in [15], in test [2], in test [3], in test [18] and in test [11]. Besides, the outcome in test [14] was inactive.
With `CCOP(=S)(OCC)Oc1ccc(S(C)=O)cc1` (centres undefined), the result in test [1], in [2], in [3], in test [4], in test [5] and in [6] was inactive. Also, the outcome in [7], in test [8], in test [9], in [19], in [10] and in test [16] was inactive. Further, the outcome in [12], in test [20] and in test [14] was inactive. Moreover, the AC50 in test [11] is 7.06 µM (active).
Regarding `Nc1cccc2ccccc12`, the call in [1], in test [3], in test [17], in test [5], in test [6] and in test [7] was inactive. Also, the compound was classed as inactive in [18], in [9], in test [16], in [11] and in test [14]. The AC50 in test [2] is 77.9 µM (active); in test [4], 12.4 µM (active); in [10] it was 7.58 µM (active).
